Pol kappa inh – qHTS for Inhibitors of Polymerase Kappa; 400,000 compounds, 0.53% hits; purified Pol kappa, fluorescent DNA synthesis assay, 10 min; DNA polymerase kappa (Homo sapiens), Q9UBT6; Potency, µM (series often up to 107 µM), without a hit: top-dose activity, negative = inhibition, most hits filed as inhibitors; note: % is set by controls: 0 for no effect and ±100 for the full control effect
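Kinetic fluorescence readout at 0 and 10 min followed reaction start with substrate at 50 nM final. Beforehand, enzyme (10 nM Pol kappa) stood 15 min with compound at room temperature; buffer-only wells were negative controls.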
POLH inh – qHTS for Inhibitors of Polymerase Eta | recombinant Pol eta, fluorescent DNA replication assay | Potency, µM (titrated, usually from 114 µM), for inactives: top-dose activity change, negative = inhibition, most hits filed as inhibitors | 390,000 compounds, 1.2% hits | AID 588591, 2011; note: % is set by controls: 0 for no effect and ±100 for the full control effect
Target sequence (Q9Y253 whole entry, looked up): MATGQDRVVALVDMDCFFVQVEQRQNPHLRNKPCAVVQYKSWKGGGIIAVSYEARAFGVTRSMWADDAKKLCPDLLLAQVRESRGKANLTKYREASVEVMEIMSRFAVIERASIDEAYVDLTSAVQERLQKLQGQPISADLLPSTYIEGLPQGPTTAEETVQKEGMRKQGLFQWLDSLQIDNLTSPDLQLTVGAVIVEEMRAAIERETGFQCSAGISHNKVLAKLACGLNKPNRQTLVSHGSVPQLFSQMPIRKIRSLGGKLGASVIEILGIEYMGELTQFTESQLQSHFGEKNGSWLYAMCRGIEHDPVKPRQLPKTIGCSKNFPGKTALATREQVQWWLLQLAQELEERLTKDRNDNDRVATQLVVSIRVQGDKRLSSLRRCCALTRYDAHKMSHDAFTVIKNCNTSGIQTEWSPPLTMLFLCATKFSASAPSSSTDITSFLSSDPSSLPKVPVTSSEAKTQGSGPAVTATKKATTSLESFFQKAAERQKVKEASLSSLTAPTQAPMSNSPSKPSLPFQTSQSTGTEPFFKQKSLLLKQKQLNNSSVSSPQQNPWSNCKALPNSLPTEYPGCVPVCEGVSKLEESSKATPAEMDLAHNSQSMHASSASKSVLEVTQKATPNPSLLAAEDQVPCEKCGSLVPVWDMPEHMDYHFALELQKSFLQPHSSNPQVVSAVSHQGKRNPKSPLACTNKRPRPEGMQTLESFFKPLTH
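Pol eta (10 nM) was preincubated with compounds for 15 min at room temperature, after which fluorescent replication substrate (50 nM final) was added to start the reaction. Fluorescence was read kinetically at 0 and 10 min.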
Pol beta inh – qHTS Assay for Inhibitors of DNA Polymerase Beta | P06746 | Pol beta primer extension/strand displacement, fluorescence kinetic | Potency, µM (highest dose often 114 µM), inactives show at the highest dose activity change, negative = inhibition, most hits filed as inhibitors | 340,000 compounds, 1.3% hits; note: % is set by controls: 0 for no effect and ±100 for the full control effect
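Curves were derived by four-parameter Hill fits of normalized qHTS data. The kinetic fluorescent primer-extension read was taken at 0 and 10 min after 50 nM substrate, following a 15 min room-temperature preincubation of 10 nM enzyme with compounds.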
Pol iota inh – qHTS for Inhibitors of Polymerase Iota; DNA polymerase iota (Homo sapiens), Q9UNA4; Pol iota fluorescent replication assay, 10 min; Potency, µM (series often up to 115 µM), for the others: at the highest dose activity, negative = inhibition, most hits filed as inhibitors; 390,000 compounds, 1% hits
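Fluorescent replication assay read twice, at 0 min and 10 min after adding 50 nM (final) substrate. Enzyme (10 nM) and compounds were first incubated 15 min at room temperature; enzyme-free buffer wells were negative controls.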
GLS inhibitor – qHTS for Inhibitors of Glutaminase (GLS). Glutaminase kidney isoform, mitochondrial (Homo sapiens), O94925. GLS enzymatic activity, qHTS titration. Potency, µM (titrated, usually from 45.5 µM), inactives show top-dose activity change, negative = inhibition, most hits filed as inhibitors. 410,000 compounds, 0.21% hits; note: % is set by controls: 0 for no effect and ±100 for the full control effect
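Glutamate formation by hKGA was monitored fluorometrically using coupled glutamate oxidase, HRP and Amplex Red. Substrate was added as 1 mM L-glutamine solution; incubation was 30 min at RT after an initial read.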
APEX1 inh – qHTS Assay for Inhibitors of the Human Apurinic/apyrimidinic Endonuclease 1 (APE1); Potency, µM (top dose mostly 65.8 µM), inactives show top-dose activity change, negative = inhibition, usual class: inhibitors; 350,000 compounds, 0.35% hits; AID 2517, 2012; DNA repair nuclease/redox regulator APEX1 (Homo sapiens), P27695; recombinant APE1, TAMRA/BHQ-2 abasic DNA cleavage fluorescence;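 note: plate controls were vehicle for no effect and reference inhibitor for full effect; nearly all actives have a fitted effect of over 55% in size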
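Enzyme (0.75 nM final) and test compound are incubated 15 min at room temperature before adding 50 nM quenched THF abasic-site duplex. Cleavage dequenches TAMRA, followed at 525/598 nm over three reads one minute apart.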
* hit, by the source's call; u = inconclusive; x = no result shown; [ ] = remark or other dose. Compounds with a hit are over-represented: about 2.4% of the library has one in this group of screens. Calls come from the whole dose curve; as a rule, active = well fitted curve in the direction sought with a large enough effect; inconclusive = small, poorly fitted or top-dose-only effect, or another doubt; inactive = no such curve, though single readings can be large; an effect the other way counts as inactive or inconclusive. Potency is the fitted concentration of half-maximal effect.

SMILES	Pol kappa inh	POLH inh	Pol beta inh	Pol iota inh	GLS inhibitor	APEX1 inh
O=C(COC(=O)c1ccc(Cl)nc1)NCc1ccco1	-8%	-18%	18%	52%	-2%	22%
COCCSc1ccccc1C(=O)Nc1ccc(Cl)cc1	-1%	-7%	0%	10µM*	-2%	-8%
O=C(c1cccs1)c1no[n+]([O-])c1C(=O)c1cccs1	-5%	-13%	4%	25µM*	-47%	-3%
CCCCCCn1c(=O)[nH]c2nc3cc(N)ccc3nc2c1=O	-16%	-23%	10µM*	27%	-7%	3%
COc1ccc(Cl)cc1NC(=O)CSc1nc(NS(=O)(=O)c2ccccc2)cc(=O)[nH]1	-6%	-8%	33%	-19%	-10%	11%
O=C(Nc1cccc([N+](=O)[O-])c1)c1cccc(C(=O)Nc2cccc([N+](=O)[O-])c2)c1	-9%	2%	1.1µM*	-14%	4%	u
O=C(NNC(=O)c1ccc(NC(=O)c2ccccc2)cc1)c1ccccc1	-9%	-9%	79µM*	u	-11%	u
c1ccc(CCNc2ccnc3cc4ccccc4cc23)cc1	-14%	-21%	22µM*	81%	-1%	-6%
Cc1cc(C)cc(NC(=O)CSc2ncc(S(=O)(=O)c3ccccc3)c(=O)[nH]2)c1	x	x	6%	x	x	3%
CC(C)CC(=O)Nc1ccc(-c2nnn(CC(=O)NCc3ccco3)n2)cc1	-25%	16%	u	79µM*	0%	-5%
COc1cccc(-n2nnnc2SCC(=O)Nc2ccc3c(c2)OCCO3)c1	-5%	u	u	u	-1%	-1%
O=S(=O)(Nc1nc2n(n1)C(c1ccc(F)cc1)C=C(c1ccc(Cl)cc1)N2)c1ccccc1 (stereo unspecified)	-2%	89µM*	8%	34%	-28%	x
O=C(C[C@@H]1C/C=C\CCC(=O)OC[C@@H]2CCCN2C1=O)N[C@H](CO)Cc1ccccc1	19%	-3%	x	-13%	1%	16%
CN1[C@@H]2CC[C@H]1CC(OC(=O)c1c[nH]c3ccccc13)C2 (stereo partly specified)	10%	-6%	x	-1%	4%	-4%
COc1ccccc1CCC(=O)OCC(=O)N1c2ccccc2NC(=O)C1(C)C	-8%	-10%	x	79µM*	0%	-16%
CC(=O)Nc1ccc(/C(C)=N\NC(=O)c2ccc(-c3ccccc3)cc2)cc1	x	x	40µM*	x	x	4%
Cc1nnc(SCC(=O)NC(=O)NCCC(C)C)s1	-4%	-16%	27%	-3%	-10%	-2%
COc1ccc(C(=O)Nc2ccc(S(=O)(=O)Nc3nccc(C)n3)cc2)cc1	-10%	-10%	32%	-14%	-3%	25%
CCc1cc(-c2n[nH]c(C)c2-c2ccccc2Cl)c(O)cc1OC	0%	-16%	5%	89µM*	4%	25%
CCc1ccc(C=C2SC(=S)N(CCCC(=O)Nc3ccc(C(=O)O)cc3)C2=O)cc1	x	x	x	x	11%	x
OCC1O[C@@H](OC2C(O)C(CO)O[C@@]2(CO)O[C@@H]2OC(CO)C(O)C(O)C2O)C(O)C(O)C1O (stereo partly specified)	-11%[60.1 µM]	x	x	x	x	5%

Screening results: PubChem, National Center for Advancing Translational Sciences (NCATS)
